Results from PubChem BioAssay AID449762 (Southern Research Specialized Biocontainment Screening …, 2010).
About 1,900 (0.58%) of roughly 330,000 compounds were called active. Not shown: some 4% with an inconclusive outcome. These entries were drawn from the full list. Entries with a potency or affinity are not part of this list. A number with no mark means an inactive call. Rule as the data show it: inconclusive = inhibition above about 70% without an active follow-up result; inactive = below that.

assay: M. tuberculosis growth inhibition, HTS (AID 449762);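 also: bacterial growth assessed after seven days of incubation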; conditions: M. tuberculosis H37Rv growth inhibition, 7H9 media; at 25 µM; stronger effect = higher value

SMILES | inhibition
CC1CCCC(NC(=O)COC(=O)c2ccc(S(=O)(=O)N3CCOCC3)cc2)C1C (stereo unspecified) | -1.74%
Cc1ccc(C(=O)NNC(=O)c2csc(N3CCOCC3)n2)o1 | 0.22%
Cc1nn(-c2ccccn2)c2c1-c1nc(N)ncc1CC2 | 0.53%
Cc1nn(-c2ccc(F)cc2F)c2c1-c1nc(N3CCCC3)ncc1CC2 | 69.4%
CCO/C=N/Nc1nc(C(F)(F)F)nc2c1cnn2Cc1ccccc1 | 60.4%
COc1ccc(OC)c(NC(=O)c2ccc(OCC(=O)N3CCOCC3)c(OC)c2)c1 | 1.16%
CCNc1nc(CN2CCCCC2)nc2scc(-c3ccccc3)c12 | 40.7%
CN(Cc1ccccc1)c1nc(CN2CCOCC2)nc2scc(-c3ccccc3)c12 | 5.04%
Cc1ccc(NC(=O)NCc2nc3ccccc3n2C)cc1 | -2.85%
O=C(Nc1ccccc1[N+](=O)[O-])C1=C(O)CCn2c1nc1ccccc12 | -3.87%
COC(=O)CN1C(=O)N(c2ccccc2)C(N(O)C(=O)Nc2ccccc2)C1(C)C (stereo unspecified) | 2.21%
COc1ccc(Nc2nc(N3CCN(S(C)(=O)=O)CC3)nc3ccccc23)c(OC)c1 | 2.78%
COc1ccc(Nc2nc(N3CCN(C)CC3)nc3ccccc23)c(OC)c1 | -4.21%
C=CCNC(=O)CN1C2CCCC1CC(NC(=O)c1ccccc1C)C2 (stereo unspecified) | -6.37%
O=C(COC(=O)c1ccccc1N1C(=O)C2C3CCC(C3)C2C1=O)c1ccccc1 (stereo unspecified) | -3.76%
COc1cc([N+](=O)[O-])ccc1NC(=O)CN1CCc2cc(OC)c(OC)cc2C1 | 6.98%
CCOC(=O)C(NCCCCl)c1ccccc1 (stereo unspecified) | 0.32%
COc1ccccc1OCCOCCN1CCCC1 | -4.15%
COc1ccccc1OCCCCN1CCCCC1 | 2.93%
CCCc1cc(NC(=O)COC(=O)c2ccc(O)cc2O)n(-c2ccccc2)n1 | -2.82%
CCCc1cc(NC(=O)COC(=O)c2nccnc2N)n(-c2ccccc2)n1 | 50.9%

SMILES | inhibition
C=CCNC(=S)NNC(=O)CCC(O)COCCC(C)C (stereo unspecified) | 1.2%
CCOC(=O)N1CCC(NC(=O)c2cc(COc3ccccc3SC)on2)CC1 | 1.54%
COc1cc(/C=C2/C(=O)N(c3ccc(C)c(C)c3)N=C2C)cc([N+](=O)[O-])c1O | -4.94%
CC1=NN(c2cccc(C(=O)O)c2)C(=O)/C1=C\C=C\c1ccco1 | -4.32%
Cc1nn(C)c(C)c1CNC(=O)Nc1cccc(Cl)c1C | -2.03%
Cc1ccc([N+](=O)[O-])c(NC2OC(CO)C(O)C2O)c1 (stereo unspecified) | -2.66%
COc1ccc(C2CC(c3ccc(Br)cc3)=NN2C(=O)c2cccnc2)cc1 (stereo unspecified) | 47.5%
N#CCc1nc2ccc(S(=O)(=O)N3CCOCC3)cc2s1 | -0.38%
Cc1ccccc1CN1CCCN(Cc2ccc(Cl)cc2)S1(=O)=O | 2.25%
CCOC(=O)c1c(NC(=O)CCCC(=O)O)sc2c1CCC2 | 1.76%
CCOC(=O)c1c(NC(C)=O)sc2c1CCC(C=O)=C2Sc1ccccc1 | 6.72%
COc1cccc(Cn2c(=O)ccc3ccccc32)c1 | 7.74%
Cc1ccc(C(=O)Nc2ccc(Oc3cccc(C(F)(F)F)c3)nc2)cc1 | 3.4%
O=C(Nc1ccc(Oc2cccc(C(F)(F)F)c2)nc1)c1ccccc1 | 14%
O=C1CN=CN=CN1c1ccc(Cl)cc1Cl | 10.8%
CCOC(=O)N1CCN(C(=O)C2CCC(=O)N(CCCc3ccccc3)C2)CC1 (stereo unspecified) | -4.71%
Cc1cc(CC(C)C)n(-c2nc3ccccc3c(=O)n2OCc2ccccc2)n1 | 58.9%
Cc1cc(C)n(-c2nc3ccccc3c(=O)n2OCC(N)=O)n1 | 13.1%
Cc1ccc(S(=O)(=O)NCC(=O)N(CC(=O)NCC2CCCO2)c2ccc(Cl)cc2)cc1 (stereo unspecified) | -3.29%
COc1ccc(C(=O)NNC(=O)CSc2nc3c(c(=O)n(C)c(=O)n3C)n2C)cc1 | 1.02%
COc1cc(NC(=O)C[n+]2ccc(C(=O)c3ccccc3)cc2)cc(OC)c1 | -7.81%

SMILES | inhibition
O=C(Nc1ccc(C(F)(F)F)cc1)c1ccccc1 | 0.07%
C[C@@H](CN1C(=O)C(=O)NC[C@@H]1Cc1ccc(O)cc1)NC(=O)Cc1ccccc1 | -2.19%
Cn1cccc1-c1cc(C(=O)N/N=C/c2ccc(F)cc2)[nH]n1 | -3.95%
CN(Cc1ccco1)c1ncnc2ccc(-c3ccoc3)cc12 | 17.5%
Cc1sc2ncnc(N(C)Cc3ccco3)c2c1C | -1.32%
C=CCOc1ccc(C2CC(C)=NN2c2ccccc2)cc1 (stereo unspecified) | 3.55%
CCOC(=O)C1=NN(c2ccccc2)C(c2ccccc2)CC1=O (stereo unspecified) | 12.7%
Cc1ccc(N2C(=O)C3C(c4ccccc4)(C2=O)C3(c2ccccc2)c2ccccc2)cc1 (stereo unspecified) | 20.2%
O=C1c2ccccc2C(=O)N1c1ccc(Cl)cc1 | -5.93%
O=c1c(Br)c(NCc2ccccc2)cnn1-c1ccc(F)cc1 | -5.73%
Cn1nnnc1Sc1ccc(C(=O)O)cc1[N+](=O)[O-] | 2.4%
O=C(O)c1ccc(Sc2nnnn2-c2ccccc2)c([N+](=O)[O-])c1 | 3.58%
COc1ccc(C(=O)c2ccc(N3CCN(C4CC(=O)NC4=O)CC3)cc2)cc1F (stereo unspecified) | 0.26%
Cc1nc(Sc2ccccc2)c(C#N)c(C)c1[N+](=O)[O-] | 3.11%
Nc1ncnc(Sc2ccccc2)c1[N+](=O)[O-] | -0.35%
C=CCNC(=O)COc1cc(C)cc(C)c1C | -2.5%
CCOc1ccc(CCNC(=O)Cn2c(=O)c3cccn3c3cccnc32)cc1 | -8.95%
Cc1ccc(Sc2c([N+](=O)[O-])ncn2C)cc1 | -9.59%
Cn1cnc([N+](=O)[O-])c1Sc1ccccc1 | -3.64%
